Assay results taken from PubChem BioAssay (NCATS).
Results filed as inconclusive are left out. Active and inactive are the calls of the source. Calls follow the shape of the dose curve; as a rule, active = well fitted curve in the direction sought with a large enough effect; inconclusive = small, poorly fitted or top-dose-only effect, or another doubt; inactive = no such curve, though single readings can be large; an effect the other way counts as inactive or inconclusive.

Columns and labels:
[1] = qHTS to identify inhibitors of the type 1 interferon - major histocompatibility complex class I in skeletal muscle: primary screen against the NCATS LOPAC collection (AID 1347405);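 also: lytic HiBiT luminescence reporting HLA-B protein level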; also: potency is read from the fitted curve at half-maximal effect
Procedure, shortened: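 After 24 h at 37 C with compounds (7-point, 1:4.3 dilutions, 46 uM top final) plus 4 ng/ml IFN-beta, luminescence from lytic HiBiT detection was measured. HLA-B*08:01 in C25cl48 myoblasts carried an endogenous C-terminal HiBiT tag; medium lacked dexamethasone.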

[2] = qHTS for inhibitors of adenylyl cyclases using a fission yeast platform: a pilot screen against the NCATS LOPAC library (AID 1347410)
Procedure, shortened: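 GFP from fbp1-GFP reporter, read by Acumen laser cytometry, indicates AC inhibition in fission yeast expressing AC9, GNAS and PDE4D2. Cells grown 18 h in the dark at 30C with compounds, final up to 57 uM.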

[3] = Validation qHTS assay for inhibitors of Activation Induced Cytidine Deaminase (AID): UDG Counterscreen signal (AID 1347427); also: potency is read from the fitted curve at half-maximal effect
Procedure, shortened: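 Fluorescence at 560 nm excitation, 665 nm emission reports UDG signal after 250 mM NaOH (2x) addition and 30 min. Enzymes (AID 1 uM, UDG 2 U/mL, at 4/3x) preincubated 10 min with compound, then 4 h with 4x 250 nM DJC20/DJC23 substrate at room temperature.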

[4] = target: Single-stranded DNA cytosine deaminase (Homo sapiens) (UniProt Q9GZX7); test: Validation qHTS assay for inhibitors of Activation Induced Cytidine Deaminase (AID): AID signal (AID 1347429)
Procedure, shortened: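 Compounds (final up to 114 uM) preincubated with AID plus UDG; 250 nM DJC20/DJC23 substrate mix (4x stock) added, 4 hr at room temperature, then NaOH, 30 min. Read 1 fluorescence at 540 nm excitation, 590 nm emission.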

[5] = target: Calcium and integrin-binding protein 1 (Homo sapiens) (UniProt Q99828); test: Validation qHTS for Identification of Calcium Integrin Binding protein 1 (CIB1) Competitor (AID 1508618)
Procedure, shortened: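 In this qHTS validation, the LOPAC set (up to 114 uM) was tested for blocking CIB1 binding to a fluorescein-tagged alphaIIb peptide, with FP detection at 480/540 nm.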

[6] = Counterscreen qHTS for small molecule stabilizers of the endoplasmic reticulum resident proteome: GLuc-NoTag assay (AID 1508627);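 also: SH-SY5Y cells given compound then 100 nM thapsigargin to empty ER calcium; series mostly up to about 76 µM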
Procedure, shortened: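 Counterscreen line: SH-SY5Y-GLuc-NoTag cells, treated with compound 19 hr before a 4 hr, 100 nM thapsigargin calcium depletion. Secreted Gaussia luciferase in the medium was measured by luminescence after coelenterazine was added (0.07x final), with cells unlysed.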

[7] = Primary qHTS for small molecule stabilizers of the endoplasmic reticulum resident proteome: Secreted ER Calcium Modulated Protein (SERCaMP) assay (AID 1508630)
Procedure, shortened: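 The SH-SY5Y reporter protocol was run at 3 concentrations up to 38.3 uM (primary) or 11 concentrations (follow-up): 16 h compound, 100 nM thapsigargin for 4 h, then extracellular luciferase luminescence.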

[8] = Primary qHTS for inhibitors of La Crosse Virus (LACV) - induced cell death in SH-SY5Y cells (AID 1508616);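 also: top concentration of the series differs between compounds; higher means more rescue of cells from virus-induced death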
Procedure, shortened: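 Rescue of virus-induced death was read as ATPLite luminescence after 6 days at 37C, scaled between DMSO wells with LACV and without virus. Cells were SH-SY5Y, 6000/well, infected at 0.01 MOI after compound addition.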

[9] = target: Calcium and integrin-binding protein 1 (Homo sapiens) (UniProt Q99828); test: Primary qHTS for Identification of Calcium Integrin Binding Protein 1 (CIB1) Competitor (AID 1508620);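 also: GST tagged CIB1 binding a fluorescein labelled alphaIIb integrin peptide tracer; top concentration of the series differs between compounds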
Procedure, shortened: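 CIB1-GST (1 uM final) and compound incubated 15 min at room temperature before adding FITC-alphaIIb peptide tracer (100 nM final). Competition for binding read by fluorescence polarization (ex 480, em 540) after another 15 min at room temperature.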

Measured: Potency

Single-stranded DNA cytosine deaminase (Homo sapiens), sequence (Q9GZX7 whole entry, looked up): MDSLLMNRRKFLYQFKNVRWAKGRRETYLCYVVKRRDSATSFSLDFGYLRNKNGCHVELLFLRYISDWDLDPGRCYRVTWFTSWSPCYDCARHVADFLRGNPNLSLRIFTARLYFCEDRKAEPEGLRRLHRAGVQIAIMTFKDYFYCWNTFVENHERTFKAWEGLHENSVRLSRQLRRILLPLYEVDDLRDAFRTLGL
Calcium and integrin-binding protein 1 (Homo sapiens), sequence (Q99828 whole entry, looked up): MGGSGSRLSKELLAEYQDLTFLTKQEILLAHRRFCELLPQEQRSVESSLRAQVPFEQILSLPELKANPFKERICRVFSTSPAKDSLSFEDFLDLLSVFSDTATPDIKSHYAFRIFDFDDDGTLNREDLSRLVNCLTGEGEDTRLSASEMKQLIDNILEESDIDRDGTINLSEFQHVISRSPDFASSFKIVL

Fc1ccc(C(OCCCc2cnc[nH]2)c2ccc(F)cc2)cc1
inactive: [1] | [2] | [3] | [4] | [5] | [6] | [7]

N=c1ccn2c(n1)O[C@H]1[C@H](O)[C@@H](CO)O[C@H]12
inactive: [1] | [2] | [3] | [5]

Nc1nc2c(ncn2[C@@H]2O[C@H](CO)[C@@H](O)[C@@H]2O)c(=O)[nH]1
inactive: [1] | [2] | [5]

NC(=S)c1ccc[n+]([C@@H]2O[C@@H](COP(=O)([O-])OP(=O)(O)OC[C@H]3O[C@@H](n4cnc5c(N)ncnc54)[C@H](OP(=O)(O)O)[C@@H]3O)C(O)C2O)c1 (some centres undefined)
inactive: [1] | [2] | [3] | [8] | [5] | [6]

O=C(c1ccc(Cl)cc1)N1CCN(c2ccc([N+](=O)[O-])c3ncccc23)CC1
inactive: [1] | [2] | [3] | [4] | [5]

Cn1c(=O)c2[nH]c(-c3ccccc3)nc2n(C)c1=O
inactive: [1] | [2] | [3] | [4] | [7]

Cn1ncc(S(=O)(=O)Cc2ccccc2)c(Br)c1=O
inactive: [1] | [2] | [3] | [4] | [5] | [7]

O=C(O)c1cc([N+](=O)[O-])ccc1NCCCc1ccccc1
inactive: [1] | [2] | [3] | [8] | [5] | [7]

NCCCS(=O)(=O)O
inactive: [1] | [2] | [3] | [8] | [5] | [7]

CNC(=O)[C@H]1O[C@@H](n2cnc3c(NCc4cccc(I)c4)ncnc32)[C@H](O)[C@@H]1O
inactive: [1] | [2] | [3] | [4] | [5]

CCCC(CCC)C(=O)OC1CC2CCC(C1)[N+]2(C)C (centres undefined)
inactive: [1] | [2] | [5]

COc1ccc(C(=O)/C(Cc2cc(OC)c(OC)c(OC)c2)=C(\C(=O)O)c2ccc3c(c2)OCO3)cc1
inactive: [2] | [5]
active: [1] 14.1 µM

NCCCCC(=O)O
inactive: [1] | [2] | [3] | [8]

CC1CN(S(=O)(=O)c2cccc3cnccc23)CCN1 (centres undefined)
inactive: [1] | [2] | [3] | [8] | [5] | [6]

CC(C)c1cccc(C(C)C)c1N1C(=O)c2ccc(O)cc2C1=O
inactive: [1] | [2] | [5]

O=C(Nc1ccncc1)c1cc([N+](=O)[O-])ccc1Cl
active: [1] 15.8 µM
inactive: [2] | [5]

COc1ccccc1CNCCCCCCNCCCCCCCCNCCCCCCNCc1ccccc1OC
inactive: [1] | [2] | [3] | [8] | [5] | [7]

CCN(CC)c1ncnc2c1ncn2[C@@H]1O[C@H](COP(=O)(O)OP(=O)(O)C(Br)(Br)P(=O)(O)O)[C@@H](O)[C@H]1O
inactive: [1] | [2] | [3] | [8] | [5] | [7]

CN1C2CCC1CC(OC(=O)C(O)c1ccccc1)C2 (centres undefined)
inactive: [1] | [2] | [3] | [8] | [5]

C[N+]1(C)C2CC(OC(=O)[C@H](CO)c3ccccc3)CC1C1OC12 (some centres undefined)
inactive: [1] | [2] | [8] | [5] | [6]

NO
inactive: [1] | [2] | [8] | [7]
active: [3] 56.2 µM

CC1OC1P(=O)(O)O (centres undefined)
inactive: [1] | [2] | [3] | [8] | [5]

Cc1cc(NC2CCCCC2)nc(-n2nc(C)cc2C)n1
inactive: [1] | [2] | [3] | [8] | [5]

COCCOc1cc2nc[nH]c(=O)c2cc1OCCOC
inactive: [1] | [2] | [5]

COc1cc(C(O)CO)ccc1OS(=O)(=O)O (centres undefined)
inactive: [1] | [2] | [3] | [8] | [5] | [7]

OC[C@H]1O[C@@H](n2cnc3c(NC4CCCCC4)ncnc32)[C@H](O)[C@@H]1O
inactive: [1] | [2] | [3] | [4] | [5] | [7]

CCCCC#Cc1nc(NC)c2ncn([C@@H]3O[C@H](CO)[C@@H](O)[C@H]3O)c2n1
inactive: [1] | [2] | [3] | [4] | [5] | [7]

CO[C@H]1O[C@@H]2O[C@]3(C)CC[C@@H]4[C@@H](C)CC[C@H]([C@H]1C)[C@]24OO3
inactive: [1] | [2] | [5]

S=c1[nH]c(-c2ccccc2)cn1-c1ccccc1
inactive: [1] | [2] | [5]

CC1(C)CCC=[N+]1[O-]
inactive: [1] | [3] | [4] | [8] | [5] | [7]

CCNc1nc2c(ncn2[C@H]2C[C@H](O)[C@@H](CO)O2)c(=O)[nH]1
inactive: [1] | [2] | [5] | [9]
